A selection: hits, their analogues and other compounds. The true share with any hit is near 4.1%.
ABHD5-PLIN5 inh: ABHD5-PLIN5 protein interaction inhibition; Split G. princeps luciferase complementation, luminescence, 4 h; AID 602281; Q00G26+Q8WTS1; 0.78% of 360,000 active; inhibition, % at 4 µM;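 active means inhibition above the mean inhibition across every tested compound plus 3 SD, cut at about 22% in these data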;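 further: 0% = DMSO only wells and the 100% control is not disclosed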
rCAG RNA binder: molecules binding r(CAG) RNA repeats | 1.3% of 370,000 active | AID 651821 | r(CAG) RNA repeat, TO-PRO-1 dye displacement fluorescence | inhibition, % at 3 µM;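 active means inhibition above the plate cutoff, the mean of all test compounds on that plate plus 3 SD, cut at about 35% in these data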;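 further: 0% = DMSO alone and 100% = 100 µM mitoxantrone as full dye displacement; higher means more dye released from RNA so lower well fluorescence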
PRMT1 inh: PRMT1 (human) inhibition, primary screen; 1.3% of 370,000 active; AID 652257; inhibition, % at 2.79 µM; recombinant PRMT1, activity-based probe fluorescence polarization; Q99873;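 active means inhibition above about 21% made by adding two undisclosed values, limit read from the data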
UHRF1 binding: blocks human UHRF1 binding to methylated DNA; 0.75% of 370,000 active; UHRF1 binding to methylated oligo, TR-FRET; inhibition, % at 4.4 µM; Q96T88; in the data active means inhibition above about 21%;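 further: UHRF1 SRA domain binding a hemimethylated CpG hairpin DNA probe; 0% = median of test compound wells and 100% = reference inhibitor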
Target sequence (Q96T88 whole entry, looked up, the tested form may be a part): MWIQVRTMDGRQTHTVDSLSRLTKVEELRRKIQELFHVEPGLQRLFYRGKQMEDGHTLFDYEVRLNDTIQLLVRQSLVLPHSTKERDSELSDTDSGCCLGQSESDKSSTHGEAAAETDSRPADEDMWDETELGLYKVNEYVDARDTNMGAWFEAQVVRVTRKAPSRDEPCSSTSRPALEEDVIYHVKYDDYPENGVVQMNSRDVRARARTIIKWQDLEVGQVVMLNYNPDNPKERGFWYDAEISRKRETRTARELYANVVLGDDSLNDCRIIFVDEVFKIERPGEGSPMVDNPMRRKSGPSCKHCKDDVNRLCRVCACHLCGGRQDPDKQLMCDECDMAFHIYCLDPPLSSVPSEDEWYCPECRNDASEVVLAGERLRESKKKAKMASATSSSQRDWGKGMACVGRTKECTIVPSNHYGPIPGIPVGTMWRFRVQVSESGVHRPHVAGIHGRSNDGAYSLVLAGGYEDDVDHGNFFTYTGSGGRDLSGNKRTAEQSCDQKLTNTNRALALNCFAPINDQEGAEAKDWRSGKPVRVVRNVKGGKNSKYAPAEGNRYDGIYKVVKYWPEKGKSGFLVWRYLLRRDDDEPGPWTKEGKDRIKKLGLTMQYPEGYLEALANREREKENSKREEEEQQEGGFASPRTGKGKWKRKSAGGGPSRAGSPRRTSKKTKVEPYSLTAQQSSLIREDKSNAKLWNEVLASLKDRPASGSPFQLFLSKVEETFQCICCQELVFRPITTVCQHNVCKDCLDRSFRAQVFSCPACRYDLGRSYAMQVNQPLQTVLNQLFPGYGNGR
LEDGF integ inh: blocks HIV-1 LEDGF/p75-dependent DNA integration; TR-FRET IN-LEDGF/p75 DNA integration, Eu/Cy5; inhibition, % at 3.7 µM; 0.64% of 370,000 active;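 active means inhibition above the screen-wide mean plus 3 SD, cut at about 13% in these data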;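 further: signal is the Cy5 over europium emission ratio at 671 and 618 nm; 0% = plate median of compound wells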
MBD2 inh: blocks human MBD2 binding to methylated DNA | Q9UBB5 | TR-FRET, MBD2 binding to methylated oligonucleotide | inhibition, % at 4.4 µM | 0.31% of 370,000 active | AID 686964; in the data active means inhibition above about 13%
ABHD5-PLIN5 conf: confirmation of human ABHD5-PLIN5 interaction inhibitors; biochemical ABHD5-PLIN5 interaction, luminescence; inhibition, % at 4 µM; AID 651612; 67% of 2,200 active; shares compounds with ABHD5-PLIN5 inh; in the data active means inhibition above about 23%;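 further: 0% = DMSO vehicle wells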
HNF4 counter: HNF4 split-luciferase signal hit, counter-screen | HNF4 dimerization, luminescence, biochemical | shares compounds with ABHD5-PLIN5 inh | inhibition, % at 4 µM | 77% of 2,200 active | AID 651674;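 active means mean inhibition across replicate wells exceeding the computed hit threshold, cut at about 13% in these data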;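 further: light from luciferase halves that rejoin when HNF4 fusion proteins dimerize; 0% = DMSO only wells and the 100% control is not given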
rCAG binder conf: r(CAG) RNA repeat binding, confirmation; shares compounds with rCAG RNA binder; TO-PRO-1 dye displacement fluorescence; inhibition, % at 3 µM; 70% of 4,300 active;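 active means inhibition above a per-plate cutoff, the mean inhibition of sample wells plus 3 SD, cut at about 35% in these data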;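 further: loss of TO-PRO-1 fluorescence as compound displaces dye from 1x1 AA loop RNA; 0% = DMSO only wells and 100% = 100 µM mitoxantrone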
DNA CAG counter: DNA CAG dye complex inhibition counter-screen; shares compounds with rCAG RNA binder; d(CAG) DNA oligo TO-PRO-1 dye displacement, fluorescence; inhibition, % at 3 µM; 94% of 4,300 active; AID 652068;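 active means inhibition above its plate's cutoff, the mean test-well inhibition plus 3 SD, cut at about 4.8% in these data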;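 further: 0% = DNA dye mix with DMSO and 100% = 100 µM mitoxantrone; hits displace the dye from DNA and so lower well fluorescence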
PRMT1 confirm: confirmation of human PRMT1 inhibitors. inhibition, % at 2.79 µM. shares compounds with PRMT1 inh. recombinant His-PRMT1, activity-based probe fluorescence polarization. AID 687036. 42% of 3,300 active;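 active means mean inhibition across replicates above the hit cutoff derived for the earlier primary screen, cut at about 22% in these data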
UHRF1 ctr MBD2: counter-screen for MBD2 inhibitors: human UHRF1 methylated DNA binding inhibitors | shares compounds with MBD2 inh | 25% of 1,000 active | UHRF1 binding to methylated oligonucleotide, TR-FRET | inhibition, % at 4.4 µM | AID 720530; in the data active means inhibition above about 21%;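 further: UHRF1 SRA domain binding a labeled hemimethylated CpG hairpin DNA; 0% = vehicle only and 100% = reference inhibitor with vehicle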
MBD2 DBD conf: confirmation of human MBD2-DBD methylated oligonucleotide binding inhibitors; shares compounds with MBD2 inh; TR-FRET MBD2-DBD binding to methylated oligonucleotide; inhibition, % at 4.4 µM; 26% of 1,000 active
IN multimer act: activates HIV-1 integrase multimerization in LEDGF counter-screen; shares compounds with LEDGF integ inh; TR-FRET HIV-1 integrase multimerization, biochemical; activation, % at 7.7 µM; 17% of 2,000 active; in the data active means activation above about 8.9%
TR-FRET interf: optically interferes with TR-FRET readout in LEDGF counter-screen | shares compounds with LEDGF integ inh | TR-FRET optical interference counterscreen, HIV-1 IN multimerization | inhibition, % at 7.7 µM | 2,000 tested, under 10 active;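 active means inhibition above the mean over all tested compounds plus 3 SD, which no compound reached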;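 further: 0% = integrase with antibodies and DMSO and 100% = antibodies without integrase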
LEDGF integ conf: confirmation of HIV-1 LEDGF/p75-dependent integration inhibitors; shares compounds with LEDGF integ inh; TR-FRET LEDGF/p75-dependent HIV-1 integration, biochemical; inhibition, % at 3.7 µM; 36% of 2,000 active; AID 1053136
* hit, by the source's call; x = not tested or not shown. Unless noted, no stated cut-off is given here; in the data, active means inhibition above about 14%; inactive means the rest.

SMILES	ABHD5-PLIN5 inh	rCAG RNA binder	PRMT1 inh	UHRF1 binding	LEDGF integ inh	MBD2 inh	ABHD5-PLIN5 conf	HNF4 counter	PRMT1 confirm	IN multimer act	TR-FRET interf	LEDGF integ conf	others
N=C1S/C(=C\c2ccco2)C(=O)N1c1ccc2c(c1)OCO2	11	38*	18	2	15*	-1	x	x	x	4	-21	18*	rCAG binder conf=26;DNA CAG counter=12*
CC1=CC(=O)C(Sc2ccc(C)cc2)=CC1=O	62*	8	88*	-4	17*	-8	60*	97*	95*	5	-25	-2
Cc1ccc(-c2cc(C(=O)O)c3cc(Br)ccc3n2)o1	27*	28	77*	9	14*	2	79*	88*	81*	16*	-57	7
O=c1cc(-c2ccc(O)cc2)oc2c(O)c(O)c(O)c(O)c12	34*	6	52*	18	41*	9	-6	14*	16	19*	-94	92*
Cc1c(N2C(=O)/C(=C3/C(=O)N(C)c4ccccc43)SC2=S)c(=O)n(-c2ccccc2)n1C	-5	1	4	3	1	-2	x	x	x	x	x	x
Cc1ccc(NC(=O)OC2CC3CC2[C@H]2CCCCN2C3)cc1 (some centres not stated)	x	3	-1	0	-1	-2	x	x	x	x	x	x
CCCn1nc(NS(C)(=O)=O)c2cc3cccc(C)c3nc21	-2	14	2	2	0	-2	x	x	x	x	x	x
O=C1OC(c2ccccc2)=N/C1=C\C=C\c1ccco1	39*	5	26*	32*	41*	9	15	35*	7	-1	3	3
COc1ccccc1C(C#N)N1N=C(C)CC1(C)C (configuration not stated)	-1	2	-1	-2	-3	1	x	x	x	x	x	x
COC(=O)C1=C(O)/C(=C\c2ccc(CNS(=O)(=O)c3ccc(Cl)cc3)o2)N=C1C	32*	37*	56*	13	53*	0	29*	39*	15	5	-23	14*	rCAG binder conf=42*;DNA CAG counter=15*
Cc1ccc(-c2csc(NS(=O)(=O)c3cccc(F)c3)n2)o1	21	71*	54*	11	16*	3	x	x	21	9.0*	-45	15*
O=C(CCl)Nc1nc(-c2ccco2)c(-c2ccco2)s1	37*	14	32*	2	25*	-1	36*	54*	x	23*	-115	68*
Cn1c(N)c(C#N)c2c(c1=S)CSC(C)(C)C2	-15	-5	11	-4	0	-8	x	x	x	x	x	x
O=C(Nc1ccccc1)c1ccc2nc(-c3ccco3)c(-c3ccco3)nc2c1	30*	74*	38*	6	17*	2	49*	32*	x	4	-20	43*
CC(C)c1ccc(OCCCN2CCC(C(O)(c3ccccc3)c3ccccc3)CC2)cc1	x	1	-2	0	5	-6	x	x	x	x	x	x
CC(=O)N1CCN(c2nc(-c3ccco3)c3c(c2C#N)CC(C)(C)SC3)CC1	35*	17	46*	7	22*	4	21	18*	5	-1	6	19*
O=C1C=CC2=C3c4cc(O)c(O)cc4CC3(O)COC2=C1O (configuration not stated)	28*	43*	56*	56*	90*	35*	64*	33*	x	68*	-342	93*	rCAG binder conf=63*;DNA CAG counter=34*
O=C1NC(=Nc2ccccc2)S/C1=C\C=C\c1ccco1	25*	69*	21	13	34*	4	36*	55*	x	16*	-57	58*	rCAG binder conf=62*;DNA CAG counter=30*
O=C(O)c1cc(N2C(=O)C=CC2=O)cc(N2C(=O)C=CC2=O)c1	24*	15	75*	97*	62*	80*	80*	109*	97*	2	-9	53*	UHRF1 ctr MBD2=77*;MBD2 DBD conf=39*
COc1cc(/C=C(\CC(=O)O)c2nc3ccccc3s2)cc(OC)c1O	8	14	8	-3	2	-8	x	x	x	x	x	x
O=C(CSc1nc2ccccc2o1)N/N=C/c1ccccc1	-3	0	4	1	2	3	x	x	x	x	x	x
COC1=CC(=O)C(C2CC(=O)c3c(O)cc(O)cc3O2)=CC1=O (configuration not stated)	29*	20	48*	9	46*	5	82*	93*	89*	46*	-233	24*
COc1ccc(CC(=O)N(Cc2ccccc2)c2ccccc2C(=O)Nc2cc(OC)ccc2OC)cc1	x	6	2	1	4	-3	x	x	x	x	x	x
COC(=O)C1=C(C)N(Cc2cccc(C(F)(F)F)c2)C(=NCc2cc(OC)c(OC)c(OC)c2)NC1c1cccc(F)c1 (configuration not stated)	x	5	-1	0	2	-1	x	x	x	x	x	x
O=S(=O)(NCCSc1ccccc1)c1ccc(F)cc1	-3	-2	-1	0	2	3	x	x	x	x	x	x

High-throughput results from PubChem.
